These results are taken from PubChem BioAssay.

SMILES strings stand for the structures.

The assay deals with Streptavidin (Streptomyces avidinii) (UniProt P22629). Description: streptavidin binders on small-molecule microarray, primary screen, artefact control for SMM compound annotation, biophysical, 635/667 nm fluorescence (AID 1147).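 Note: signal reflects streptavidin binding to arrayed compounds as a control protein.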 The settings on record: streptavidin binding, higher = more signal.
Sequence of Streptavidin (Streptomyces avidinii) (P22629 whole entry, looked up): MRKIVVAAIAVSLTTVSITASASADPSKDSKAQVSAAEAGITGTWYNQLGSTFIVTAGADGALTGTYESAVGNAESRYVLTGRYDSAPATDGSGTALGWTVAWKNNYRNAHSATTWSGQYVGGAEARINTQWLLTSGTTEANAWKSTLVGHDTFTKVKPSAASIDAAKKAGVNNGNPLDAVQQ
Compound `CON=C(C)CCC(=O)OC[C@H]1O[C@H](C#Cc2ccccc2)C=C[C@@H]1Oc1ccc(C)cc1` showed a composite z-score of 0.0457.

Turning to `CC(C)(C)N1C(=O)[C@H]2[C@H]3[C@H](O)[C@H](O)CC(=NOC[C@@H](O)COCc4ccco4)[C@@H]3CC[C@H]2C1=O`, the composite z-score was -0.276.

`CO[C@@H]1[C@H](O)CO[C@H]1C=Cc1ccccc1` returned a composite z-score of -0.223.

Compound `CCN1C(=O)[C@H]2[C@H]3[C@H](O)[C@H](O)CC(=NOCC[C@@H]4C=C[C@H](OC(C)=O)[C@@H](COC(C)=O)O4)[C@@H]3CC[C@H]2C1=O` displayed a composite z-score of -0.0034.

As to `CO[C@@H](C1CCCCC1)[C@@H](C)[C@H](OCc1cccc(Br)c1)[C@@H](C)CO`, the composite z-score was -0.0731.

Consider `CCOC(=O)CCN1C(=O)[C@H]2[C@H]3[C@H](O)[C@H](O)CC(=NOCC(C)C)[C@@H]3CC[C@H]2C1=O`, for which the composite z-score is -0.483.

Turning to `CCOC(=O)CCN1C(=O)[C@H]2[C@H]3[C@H](O)[C@H](O)CC(=NO[C@@H]4O[C@H](CO)[C@@H](O)[C@H](O)[C@H]4O)[C@@H]3CC[C@H]2C1=O`, the composite z-score is 0.036.

Compound `CO[C@H]1COC(=O)CC=C[C@@H](C)COC(=O)[C@H]2CCCN2C(=O)CC=C[C@H]1C` yielded a composite z-score of -0.547.

Consider `CCOC(=O)[C@H](Cc1ccccc1)NC(=O)CCC1CC(OC(=O)NCc2cccc3ccccc23)CC2(CCCC(COC(=O)NCCc3ccccc3OC)O2)O1` (stereo partly specified), for which the composite z-score amounted to 0.486.

`Cc1ccc(S(=O)(=O)N[C@@H]2COC(=O)CC=C[C@@H](C)[C@H](NS(=O)(=O)c3ccc(C)cc3)COC(=O)[C@H](C)NC(=O)CC=C[C@H]2C)cc1`: the composite z-score is -0.508.

`CCN1C(=O)[C@H]2[C@H]3[C@H](O)[C@H](O)CC(=NOCC=C(C)CCC=C(C)C)[C@@H]3CC[C@H]2C1=O`: the composite z-score is -0.43.

For the compound `O=C1[C@H]2[C@H]3[C@H](O)[C@H](O)CC(=NOC[C@@H](O)COCc4ccco4)[C@@H]3CC[C@H]2C(=O)N1Cc1ccccc1`, the composite z-score was -0.153.

As to `O=C1[C@H]2CCn3c(=O)n(-c4ccccc4)c(=O)n3[C@H]2[C@H](O)[C@@H]2O[C@H]12`, the composite z-score came to 0.556.

Take `CON=C[C@@H](OC)[C@H](C)C=CCC(=O)OC`: the composite z-score was -0.0172.

The compound `CC(C)=CCCC(C)=CCON=C1C[C@@H](O)[C@@H](O)[C@@H]2[C@@H]3C(=O)N(Cc4ccc5c(c4)OCO5)C(=O)[C@@H]3CC[C@@H]12` displayed a composite z-score of 1.19.

Consider `CC(=O)OC[C@H]1O[C@H](CC=NO[C@@H](C)c2cc(-c3c(C)cc(C)cc3C)no2)C=C[C@@H]1OC(C)=O`, for which the composite z-score is 0.897.

For the compound `COc1ccc(-c2cnnc(CCCn3ccnc3-c3ccccc3)n2)cc1`, the composite z-score worked out at 0.22.

The compound `O=C1C2=CC[C@H]3C(=O)N(c4ccc(F)cc4F)C(=O)[C@H]3[C@H]2[C@H](O)[C@@H]2O[C@H]12` showed a composite z-score of 0.447.

Compound `COC(=O)CC=C[C@@H](C)[C@@H](C=NOC[C@@H](O)COCc1ccco1)OC` had a composite z-score of 0.457.

With `COC(=O)[C@H](C)NC(=O)CCC1CC(OC(=O)NCc2cccc3ccccc23)CC2(CCCC(COC(=O)NCCCN3CCCC3=O)O2)O1` (stereo partly specified), the composite z-score is 0.865.

In turn, `CCOC(=O)[C@H](CC(C)C)NC(=O)CCC1CC(OC(=O)NCc2ccc3c(c2)OCO3)CC2(CCCC(COC(=O)NCCc3ccccc3OC)O2)O1` (stereo partly specified) gave a composite z-score of 0.512.

The compound `CO[C@@H](C(C)C)[C@@H](C)C1OC(=O)CC1O` (stereo partly specified) gave a composite z-score of -0.468.

On to `Cc1ccc(C(C)C)n1C(=O)OC(C)(C)C`, for which the composite z-score is 0.963.

In the case of `CCOC(=O)[C@H](Cc1ccccc1)NC(=O)CCC1CC(OC(=O)NCc2ccc3c(c2)OCO3)CC2(CCCC(COC(=O)NCCOc3ccccc3)O2)O1` (stereo partly specified), the composite z-score turned out to be 0.411.

In turn, `CSCC[C@@H]1NC(=O)CC=C[C@@H](C)COC(=O)[C@H](C)COC1=O` gave a composite z-score of -0.918.

`CO[C@H]1COC(=O)CCC[C@H](C)[C@@H](OC)COC(=O)CC=C[C@@H]1C` showed a composite z-score of -0.256.

For `CC(C)[C@@H](OCc1ccccc1)[C@H](C)C=NO[C@@H](C)c1cn([C@H](CO)Cc2ccccc2)nn1`, the composite z-score was -0.0202.

Turning to `CCN1C(=O)[C@H]2[C@@H]3C(=CC[C@H]2C1=O)C(=O)[C@H]1O[C@H]1[C@H]3O`, the composite z-score was 0.49.

With `CC(C)=CCCC(C)=CCON=C1C[C@@H](O)[C@@H](O)[C@@H]2[C@@H]3C(=O)N(C4CCCCC4)C(=O)[C@@H]3CC[C@H]12`, the composite z-score was determined as 0.12.

Compound `C=CC[C@@H]1C=C[C@H](ON=C[C@@H](NS(=O)(=O)c2ccc(C)cc2)[C@H](C)C=CCC(=O)OC)[C@@H](CO)O1` returned a composite z-score of -0.407.

On to `COC(=O)[C@H](C)NC(=O)CCC1CC(OC(=O)NCCc2ccc(F)cc2)CC2(CCCC(COC(=O)NCCOc3ccccc3)O2)O1` (stereo partly specified), for which the composite z-score worked out at 0.56.

Compound `CO[C@@H]1COC(=O)[C@H](COCc2ccccc2)NC(=O)CC=C[C@@H](C)[C@H](OC)COC(=O)[C@@H](C)NC(=O)CC=C[C@H]1C` registered a composite z-score of -0.801.

For the compound `CC(CCC(=O)OC[C@H]1O[C@H](C#Cc2ccccc2)C=C[C@@H]1Oc1ccc(C)cc1)=NOC[C@@H](C)[C@H](OCc1ccccc1)C(C)C`, the composite z-score was -0.783.

The compound `COC(=O)[C@H](C)NC(=O)CC=C[C@@H](C)[C@@H]1C=C[C@H](O)[C@@H](CO)O1` returned a composite z-score of 0.116.

For `C=CC[C@@H]1C=C[C@H](ON=C(C)CCN2CCCc3nc(C)c(C)cc32)[C@@H](CO)O1`, the composite z-score was 0.182.

The compound `O=C1C=C[C@@H](O)[C@@H]2[C@@H]3C(=O)N(Cc4ccccc4)C(=O)[C@@H]3CC[C@@H]12` came in with a composite z-score of 0.222.
